92 compounds from PubChem BioAssay AID1259422 (The Scripps Research Institute Molecular Screening Center, 2018) can be followed below.

The whole screen tested about 640,000 compounds, of which about 9,300 (1.5%) were called active. This is one part of a sample in which actives are shown more often than they occur. Cut-off read from the data, not from the text of the source: active = inhibition above about 32%; inactive = the rest.

The nature of the assay: TEAD-YAP interaction inhibition, primary screen, TEAD-YAP interaction inhibitor project, luminescence, HEK-TIYL cells (AID 1259422).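 Note: 0% = median of test compound wells and 100% = reference inhibitor wells.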 Particulars: TEAD-Gal4/YAP UAS-luciferase luminescence, at 9.12 µM, active compounds read high.
As a reminder, the inhibition is the relative decrease from the control value, in per cent. As to `FC(F)(F)c1cccc(Nc2ccc(Br)cn2)c1`, the inhibition was 9.99% (inactive).

Consider `Cc1ccccc1C(=O)NCC1(c2cccs2)CC1`, for which the inhibition was -38.7% (inactive).

As to `COc1ccc(Cl)cc1C1=N/C(=C\c2coc3ccccc3c2=O)C(=O)O1`, the inhibition is 1.35% (inactive).

Turning to `CCN(c1cccc(C)c1)S(=O)(=O)c1cc(C(=O)Nc2ccc(Oc3ccccc3)cc2)ccc1F`, the inhibition is 35.4% (active).

For the compound `COc1ccc(C(=O)Nc2cc(C)nn2-c2nc3ccccc3[nH]2)cc1[N+](=O)[O-]`, the inhibition was 10.1% (inactive).

With `O=C(c1cc(-c2ccc(Cl)cc2)nc2ccccc12)N1CCN(c2ccc([N+](=O)[O-])cc2)CC1`, the inhibition is 3.06% (inactive).

As to `C(/C=C/c1ccccc1)=Nc1ccc(N2CCOCC2)cc1`, the inhibition is 18.8% (inactive).

For `COc1ccc(-c2nc3ccccc3n2Cc2ccccc2)cc1OC`, the inhibition was -0.42% (inactive).

`CCOC(=O)Cn1c(=O)oc2cc(S(=O)(=O)N3CCN(CC)CC3)ccc21`: the inhibition was -3.33% (inactive).

Consider `CCn1c(COc2ccccc2OC)nnc1SCC(=O)NC`, for which the inhibition is 4.57% (inactive).

On to `CC(C)(C)c1ccc(OCC(=O)Nc2ccccc2[N+](=O)[O-])cc1`, for which the inhibition is 2.77% (inactive).

Regarding `COc1ccc(-c2csc(=Nc3ccccc3)n2C)cc1`, the inhibition was -28.4% (inactive).

Regarding `COc1cccc(Nc2nnc(Cc3ccc(Cl)cc3)c(=O)[nH]2)c1`, the inhibition was 7.31% (inactive).

On to `CCCCN(CC)CCNC(=O)CCNC(=O)Cn1cnc2sc3c(c2c1=O)CCCC3`, for which the inhibition is -4.71% (inactive).

On to `COc1ccc(OC)c(/C=N/NC(=O)COc2ccc(Br)cc2)c1`, for which the inhibition was -1.77% (inactive).

Take `CC1CCN(c2cc(NCC(=O)O)c3c4c(onc24)-c2ccccc2C3=O)CC1`: the inhibition is 64% (active).

Consider `O=C(COC(=O)CCN1C(=O)C2CC=CCC2C1=O)Nc1ncc(Cl)cc1Cl` (configuration not stated), for which the inhibition is 5.49% (inactive).

For the compound `CC(=O)NC(c1cccs1)c1cc(Cl)c2cccnc2c1O` (configuration not stated), the inhibition was 80.8% (active).

`CCCCOc1ccc(NS(=O)(=O)c2cc(F)ccc2OC)cc1`: the inhibition was 1.6% (inactive).

On to `CC(=O)c1cccc(N2CC(O)=C(c3nc4ccccc4[nH]3)C2=N)c1`, for which the inhibition is -5.18% (inactive).

Consider `Cc1ccc(N2C(=O)Cc3c2nc(N)c2c(N)nc(N4CCCCC4)c(C#N)c32)cc1C`, for which the inhibition was 18.1% (inactive).

`CCOCC(=O)NCc1ccc2c(c1)cc(C)n2C`: the inhibition was -6.23% (inactive).

For `CC(C)(C)c1ccc(NC(=O)CSc2cccc[n+]2[O-])cc1`, the inhibition is -49.2% (inactive).

`COc1cc(C(=O)Nc2ccc(Nc3nc(C)cc(N4CCCC4)n3)cc2)cc(OC)c1OC`: the inhibition was 35.6% (active).

For the compound `CC(C)(C)NC(=O)CCc1nc(-c2ccc(C(C)(C)C)cc2)no1`, the inhibition is 50.6% (active).

Turning to `C=CCn1c(=S)[nH]c2sc3c(c2c1=O)CCCCC3`, the inhibition is 8.8% (inactive).

Take `O=C(Nc1nc(-c2ccc3ccccc3c2)cs1)c1cc(-c2ccc(Br)cc2)nc2ccccc12`: the inhibition is -0.33% (inactive).

For the compound `COc1ccc(-c2cc(C(=O)Nc3sc(C)c(C)c3C#N)c3ccccc3n2)cc1OC`, the inhibition is -0.22% (inactive).

As to `O=C(C1CC=CCC1)N1CCn2cnnc2C1` (configuration not stated), the inhibition is 1.34% (inactive).

In the case of `CC1(C2CCN(C(=O)c3ccc(N4CCCCC4)cc3)CC2)NC(=O)NC1=O` (configuration not stated), the inhibition was -7.9% (inactive).

For `Cc1ccc(CC(=O)Nc2ncccn2)cc1`, the inhibition was 1.2% (inactive).

On to `CCn1c(=O)c2ccccc2n2c(SCC(=O)N(C)C3CCCCC3)nnc12`, for which the inhibition is -7.16% (inactive).

Take `CC(C)(C)c1ccc(C(=O)Nc2ccc(N3CCOCC3)c(Cl)c2)cc1`: the inhibition was 0.56% (inactive).

Turning to `Nc1nc(SC(c2ccccc2)c2ccccc2)nc2sc3c(c12)CCCC3`, the inhibition was 5.46% (inactive).

In the case of `CCOC(=O)COc1ccc2cc(-c3nc4ccccc4s3)c(=O)oc2c1`, the inhibition is -4.53% (inactive).

As to `CCN(CC)CCCN(Cc1ccco1)C(=S)Nc1cc(C)c(Cl)cc1OC`, the inhibition was 3.59% (inactive).

`CN(C)c1cc(-c2nnc(SCc3ccccn3)n2C)nc(N(C)C)n1`: the inhibition is 1.09% (inactive).

`CC(C)C[C@@H]1NC(=O)[C@@H]2C[C@H](NC(=O)Nc3ccccc3)CN2C1=O`: the inhibition is 3.71% (inactive).

For `COc1ccc(NC(=O)c2ccc([N+](=O)[O-])o2)cc1OC`, the inhibition is 5.63% (inactive).

As for `COc1ccc(-c2cnn3c(N4CCOCC4)ccnc23)c(OC)c1`, the inhibition was -6.8% (inactive).

For the compound `CN(CCO)c1ccc(/C=N/Nc2nncc3ccccc23)cc1`, the inhibition is 76.3% (active).

With `COC(=O)C1=C(C)NC2=C(C(=O)c3ccccc32)C1c1ccc(OC)cc1` (configuration not stated), the inhibition is -0.11% (inactive).

As for `CSCCC(=O)Nc1ccc(Cl)cc1`, the inhibition is 2.57% (inactive).

As for `Cc1cc(NC(=O)c2ccccc2Br)ccc1O`, the inhibition is 77% (active).

On to `COc1ccc(N2CC(CNC(=O)c3cccs3)CC2=O)cc1` (configuration not stated), for which the inhibition is 6.17% (inactive).

Turning to `CCCc1c(C(=O)N[C@H]2C[C@H]3C(=O)N[C@@H](CSCc4ccccc4)C(=O)N3C2)cnn1-c1ccccc1`, the inhibition is 2.64% (inactive).

As for `CC(=O)N(C1=C(N2CCN(C)CC2)C(=O)c2ccccc2C1=O)c1cc(C)cc(C)c1`, the inhibition is 53.9% (active).

For the compound `CCOC(=O)C(=O)C(C#N)c1ccc(OC(C)C)cc1` (configuration not stated), the inhibition was 2.75% (inactive).

On to `O=C(c1ccccc1F)N1CCc2nnc(Cc3ccccc3)n2CC1`, for which the inhibition was 6.95% (inactive).

With `COc1cc(C(=O)Nc2cc(-c3nc4ccc(C)cc4o3)ccc2C)ccc1OCc1ccc(Cl)cc1`, the inhibition is -64.2% (inactive).

On to `COc1ccccc1N1CCN(C(=O)CSc2nc3ccsc3c(=O)n2-c2ccccc2)CC1`, for which the inhibition is 1.01% (inactive).

`Cc1c(SC(F)(F)C(F)C(F)(F)F)c(=O)n(-c2ccccc2)n1C` (configuration not stated): the inhibition was 18.8% (inactive).

Turning to `C=CCNc1c(C)c(C)nc2cc(-c3ccc(OC)c(OC)c3)nn12`, the inhibition is -14.7% (inactive).

For `Cc1c(-n2c(-c3ccco3)nc3ccccc3c2=O)c(=O)n(-c2ccccc2)n1C`, the inhibition is -10.7% (inactive).

For `Cc1ccc(C(=O)Nc2nccs2)cc1C`, the inhibition is -7.57% (inactive).

In the case of `O=C(Nc1nc2c(s1)CN(Cc1ccccc1)CC2)c1cc(Cl)ccc1Cl`, the inhibition is -2.92% (inactive).

As to `O=C(NCCc1ccccc1)c1cc(Sc2ccccc2Cl)nc2ccccc12`, the inhibition was -11.2% (inactive).

Take `Fc1ccc(C2C=C(c3cccs3)NC(=S)N2)cc1` (configuration not stated): the inhibition was 13.5% (inactive).

`O=C(CNC(=O)c1ccco1)N/N=C/c1ccc(O)c(O)c1`: the inhibition is 3.54% (inactive).

For `O=C(NCc1cccc(C(F)(F)F)c1)c1csc(Nc2nccc3ccccc23)n1`, the inhibition is -0.98% (inactive).

Regarding `Cc1nnc(NC(=O)CSc2nc(C(C)C)ccc2C#N)s1`, the inhibition is 62.8% (active).

`CN1CCN(c2ncnc3c2cnn3-c2ccc(Cl)c(Cl)c2)CC1`: the inhibition is 32.8% (active).

On to `O=C1CCCC2=C1C(c1ccccc1[N+](=O)[O-])C1=C(CCCC1=O)O2`, for which the inhibition was -1.3% (inactive).

Take `CCC1CCCCN1C(=O)Cn1c2ccccc2c(=O)c2cc(C)ccc21` (configuration not stated): the inhibition was -3.07% (inactive).

As for `CCCOc1ccc2cc(-c3csc(N)n3)c(=O)oc2c1`, the inhibition was 59.4% (active).

Take `O=C(O)c1ccc(NS(=O)(=O)c2cccc(C(F)(F)F)c2)cc1`: the inhibition is 0.38% (inactive).

With `COCCNC(=O)Cn1cnc2c(nnn2-c2ccc(Cl)cc2)c1=O`, the inhibition is 2.42% (inactive).

Consider `c1ccc(N2CCN(N=C3c4ccccc4-c4ccccc43)CC2)nc1`, for which the inhibition is -13.3% (inactive).

For the compound `CC(=O)Nc1cccc(-c2nc3cccnc3s2)c1`, the inhibition is -43.1% (inactive).

With `Cc1ccc(-c2ncn(-c3ccc(Nc4nccc(-c5cc(C#N)cc(N6CCCC(O)C6)c5)n4)cc3)n2)cn1` (configuration not stated), the inhibition is -6.62% (inactive).

For the compound `CN1C(C)(C)CC(N(C)S(C)(=O)=O)CC1(C)C`, the inhibition was -1.45% (inactive).

As to `COc1ccc(OCC(=O)Nc2nc3ccc(C)cc3s2)cc1`, the inhibition is -5.48% (inactive).

As for `COc1ccc(-c2cn3ccc(C)cc3n2)cc1`, the inhibition is 90.6% (active).

With `COc1ccc(/C=C2\SC(=O)N(Cc3ccc(C(=O)O)cc3)C2=O)cc1`, the inhibition is 1.76% (inactive).

`CCOc1ccccc1C1C(C(=O)OC)=C(C)NC2=C1C(=O)CC(c1ccccc1)C2` (configuration not stated): the inhibition was -5.16% (inactive).

As to `CC(Cl)/C(O)=C(\C#N)c1nc2ccccc2[nH]1` (configuration not stated), the inhibition was -6.03% (inactive).

Consider `O=C1C(Nc2ccc(F)c(F)c2)=C(N2CCCCC2)C(=O)c2ccccc21`, for which the inhibition was -7.95% (inactive).

With `c1ccc(Nc2nc(Nc3ncccn3)nc3c2ncn3-c2ccccc2)cc1`, the inhibition is -25.3% (inactive).

In the case of `COc1ccc(C)cc1NC(=O)CN1C(=O)C(C)N(c2ccc(C)cc2)C1=O` (configuration not stated), the inhibition is 8.14% (inactive).

Regarding `Cc1cc(-n2c(C)cc(C(=O)COC(=O)c3cc(=O)[nH]c4ccccc34)c2C)no1`, the inhibition was -18.6% (inactive).

In the case of `Cc1ccc(Nc2nnc(-c3cc4ccc(O)cc4oc3=O)s2)cc1`, the inhibition is 8.37% (inactive).

Take `Cc1cc(C(=O)COC(=O)C2CC2)c(C)n1-c1ccc(F)cc1`: the inhibition was 39% (active).

As to `O=C(Cc1cccc2ccccc12)N/N=C/c1cccnc1`, the inhibition was 3.15% (inactive).

With `CCOc1cc(Br)c([N+](=O)[O-])cc1OCC`, the inhibition is -4.81% (inactive).

As to `N#CC(C#N)=C1SCC(=O)N1c1ccc(F)cc1`, the inhibition was -0.92% (inactive).

For the compound `c1cc(-c2cncc(N3CCOCC3)c2)nc(Nc2ccc3c(c2)OCO3)n1`, the inhibition is 36.5% (active).

On to `COc1ccc(-c2nc(Nc3cc(OC)c(OC)c(OC)c3)c3ncn(C(C)C)c3n2)cc1`, for which the inhibition was 23.6% (inactive).

`CNC(=O)c1ccccc1Nc1cc(Nc2ccc(C(=O)N(C)C)cc2)ncc1C(F)(F)F`: the inhibition is 77.1% (active).

`COc1ccccc1Nc1nc(-c2cc3cccc(OC)c3oc2=O)cs1`: the inhibition is 58% (active).

Consider `Cc1ccc(-c2cncc(-c3cc(NCc4ccco4)nc(C)n3)c2)cc1`, for which the inhibition is -4.33% (inactive).

As to `N#CC(C#N)=Cc1ccc(N2CCN(Cc3ccccc3)CC2)c([N+](=O)[O-])c1`, the inhibition is 4.11% (inactive).

For `CCc1ccccc1N(CC(=O)Nc1cccc(F)c1)S(C)(=O)=O`, the inhibition is -13.9% (inactive).
